# PAX8 reporter: lowers PAX8-driven luciferase in RMG-I cells | inhibition, % at 12.6 µM | RMG-I TPO-luciferase reporter, SteadyGlo, 24 h | hit rate 1.2% among 360,000;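 active = mean replicate inhibition at least 60% with every replicate also reaching 60%; inconclusive = only one of the two criteria is met; inactive = mean below 60% and not all replicates reaching 60%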;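 also: luciferase light reporting Pax8 driven TPO promoter activity; plate controls were median of neutral control wells for no effect and mitoxantrone controls for full effect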
# EWS-Fli block: EWS/Fli transcriptional activity inhibition | A673 NR0B1-luciferase reporter, viability-normalised | inhibition, % at 12.6 µM | hit rate 0.67% among 350,000 | AID 651661;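 active = mean inhibition of at least 50% after viability correction, with every replicate also passing that limit; inconclusive = mean reaches 50% but only one of two replicates passes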;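 also: firefly luciferase signal divided by Alamar Blue viability fluorescence both relative to DMSO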
# CFTR F508del cor: correctors of CFTR F508del function in bronchial epithelial cells; CFBE cells, YFP halide quenching; stimulated with forskolin plus potentiator P3; % fluorescence drop versus neutral controls; activity (quench increase), % at 7.58 µM; hit rate 0.36% among 350,000; AID 720511;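 active = mean added fluorescence quench of at least 8% versus neutral control, with both replicates also reaching 8%; inconclusive = only one of the mean or replicate conditions met; inactive = mean below 8% and not both replicates reaching 8%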;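 also: cells transiently co-express mutant CFTR-F508del with the halide-sensitive YFP; corrector assay measuring rescue of mutant channel to the surface after 24 h compound exposure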
# LGR2 inh: blocks bursicon-induced cAMP signaling via Drosophila LGR2. HEK293 LGR2, CRE-luciferase, bursicon-stimulated, 4 h. inhibition, % at 9.99 µM. hit rate 0.35% among 380,000;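 active = drop in luminescence signal, shown as inhibition above about 50% in the replicate tests, limit read from the data, passing the limit was not always enough; inconclusive = probably only some replicates passing the limit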;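 also: agonist challenge used bursicon conditioned medium at about half maximal strength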
# An asterisk follows results filed as active; ? = inconclusive; / = no result shown. The list is not random: actives were taken first. Their share in the collection is about 1.8%.
SMILES,PAX8 reporter,EWS-Fli block,CFTR F508del cor,LGR2 inh
CCC(=O)N1CCN(c2ccc(-n3c(=O)ccc4cnc5ccc(-c6cnc7ccccc7c6)cc5c43)cc2C(F)(F)F)CC1,71*,45,-4,33
CO[C@@H]1CN(C)C(=O)c2ccc(NC(=O)c3ccc(-c4ccccc4)cc3)cc2OC[C@H](C)NC[C@H]1C,21,/,-3,-6
C[C@@H]1CN([C@@H](C)CO)S(=O)(=O)c2ccc(/C=C/c3ccccc3)cc2O[C@@H]1CN(C)Cc1ccccc1,35,15,2,26
O=C(Nc1cccc(Oc2ccc(C(=O)O)c(C(=O)O)c2)c1)c1ccc(-c2ccccc2)cc1,24,11,-3,56*
COc1cccc2sc(Nc3nc(-c4ccncc4)cs3)nc12,-3,63*,3,2
Cc1c(C=NNc2ccccc2)[nH]c(=O)[nH]c1=O,-27,17,-2,7
COc1ccc(N=C2C(=O)N3CCCc4cccc2c43)cc1,-9,0,12*,-9
C[C@@H]1CCCCO[C@@H](CN(C)CC2CCCCC2)[C@H](C)CN([C@H](C)CO)C(=O)c2cc(NC(=O)Nc3ccc(C(F)(F)F)cc3)ccc2O1,-24,76*,4,10
Clc1ccccc1OCc1nc(-c2ccccn2)no1,-111,/,/,/
CC(=O)Nc1ccccc1C(=O)C(=O)Nc1ccc(C)c(F)c1,69*,-111,-2,-25
O=C(N/N=C\c1ccc([N+](=O)[O-])s1)c1cncc(Br)c1,86*,-6,3,/
C[C@@H]1CCCCO[C@@H](CN(C)S(C)(=O)=O)[C@@H](C)CN([C@@H](C)CO)C(=O)c2cc(NC(=O)CCC(F)(F)F)ccc2O1,-4,1,0,3
O=C1Nc2ccc(Br)cc2/C1=C/C(=O)c1ccccc1,-13,32,0,11
Cc1cc2ccccn2c1C(=O)c1ccc([N+](=O)[O-])o1,73*,21,-9,-9
CN(C(=O)OC(C)(C)C)c1ccc(-c2nc3ccccc3s2)cc1,92*,88*,5,99*
CC(=O)OC1CCC2C3CCC4OC(=O)CCC4C3CCC12C (configuration not stated),5,2,2,-30
N#C[C@H]1[C@@H](c2ccc(-c3cccc(F)c3)cc2)[C@H](CO)N1C(=O)NC1CCCCC1,/,0,-3,7
COc1ccc([Si](C)(C)[C@H]2[C@H](CCO)O[C@@]3(C(=O)N(Cc4cccc(NC(=O)[C@H](C)O)c4)c4ccccc43)[C@@H]2C)cc1,86*,17,0,/
CCCCC12CN3CCN(CC(C3)/C1=N\NC(=O)c1ccccc1N)C2,-53,/,/,14
COc1cc(OC)cc(C(=O)NC(=S)Nc2ccc3oc(=O)ccc3c2)c1,9,1,9.6*,19
CCOC(=O)c1ccc(N2CCOCC2)c(NC(=O)c2c(-c3ccccc3)noc2C)c1,17,38,16*,-1
O=C(Nc1c2c(nn1-c1ccccc1)CS(=O)(=O)C2)C1CC1,11,-6,6,1
COCC(=O)Nc1ccc2c(c1)C(=O)N(C)[C@H]1CC[C@H](CC(=O)NCC3CCCCC3)O[C@H]1CO2,3,-12,-3,-1
C[C@H](CO)N1C[C@H](C)[C@H](CN(C)S(=O)(=O)c2ccccc2)Oc2ncc(-c3ccncc3)cc2C1=O,9,-6,1,8
C[C@@H]1CCCCO[C@@H](CN(C)CC2CCCCC2)[C@@H](C)CN([C@@H](C)CO)C(=O)c2cc(NS(=O)(=O)c3ccc(F)cc3)ccc2O1,72*,2,2,3
SMILES,PAX8 reporter,EWS-Fli block,CFTR F508del cor,LGR2 inh
CCOc1ccc(-n2c(SCc3cc(=O)oc4cc(C)ccc34)nnc2-c2cccnc2)cc1,65*,10,3,-5
O=C(C[C@@H]1C=C[C@H](NS(=O)(=O)c2cccc(F)c2)[C@@H](CO)O1)NCc1ccc2c(c1)OCO2,17,6,-1,-6
C[C@@]12C(=O)OC(=O)[C@]1(C)C1CCC2O1,112*,0,-5,18
COc1ccc(CNC(=O)c2cc3c(c(-c4cccc(-c5ccc(C#N)cc5)c4)n2)[C@@H](CCO)N([S@](=O)C(C)(C)C)C3)cc1,24,5,12*,14
CCOC(=O)c1c(C)[nH]c(C(=O)N/N=C\c2ccccc2O)c1C,-52,-65,21*,-34
CC(=O)N1CC2(C1)[C@H](c1ccccc1)[C@H](CO)N2C(=O)Cc1ccccc1,/,-2,1,10

# From PubChem BioAssay
